Data: PubChem BioAssay (NCI)
This is part of a sample that, as a whole, favours compounds with a hit. Of some 83,000 tested, about 20% had one in any assay.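 A percent growth of 40 corresponds to 60% growth inhibition; 0 means no net growth; -100 means all cells died. Active threshold: below 10.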 A number with no mark means an inactive call. Calls of active or inactive are those of the source.

Experiments:
Experiment in all cases: NCI-60 one-dose screen, 48 h (100 = growth as untreated, 0 = no growth, -100 = all killed)
Conditions in all cases: 10 µM unless noted
HCT-15 colon = test system: HCT-15 colon
HT29 colon = test system: HT29 colon
SNB-75 CNS = test system: SNB-75 CNS
SNB-19 CNS = test system: SNB-19 CNS
U251 CNS = test system: U251 CNS
PC-3 prostate = test system: PC-3 prostate
SK-MEL-5 melanoma = test system: SK-MEL-5 melanoma
UACC-62 melanoma = test system: UACC-62 melanoma
LOX IMVI melanoma = test system: LOX IMVI melanoma
SK-MEL-28 melanoma = test system: SK-MEL-28 melanoma

| Compound | growth (HCT-15 colon) | growth (HT29 colon) | growth (SNB-75 CNS) | growth (SNB-19 CNS) | growth (U251 CNS) | growth (PC-3 prostate) | growth (SK-MEL-5 melanoma) | growth (UACC-62 melanoma) | growth (LOX IMVI melanoma) | growth (SK-MEL-28 melanoma) |
| --- | --- | --- | --- | --- | --- | --- | --- | --- | --- | --- |
| Cc1ccc(-n2nc3c(c(C#N)c2=O)CC(c2ccccc2[N+](=O)[O-])C([N+](=O)[O-])=C3O)cc1 (stereo not given) | 84.1% | 113% | 80.1% | 92.3% | 91.3% | 88.3% | 87.5% | 78.3% | 82.9% | 98.4% |
| N#CC(C(=O)/C(=N/NC(=O)c1ccccc1O)C(C#N)c1ccccc1)c1ccccc1 (stereo not given) | 43.1% | 101% | 18% | 33.2% | 6.45% (active) | 55.2% | 81.7% | 21.7% | 44.7% | 83.7% |
| CN1[C@@H]2CC[C@H]1/C(=C\c1ccccc1)C(=O)/C2=C/c1ccccc1 | 27.9% | 10.9% | 26.4% | 47.1% | 16.6% | 36.8% | 43.9% | 26.6% | 19.7% | 70.9% |
| ClC1=C(Br)C(Br)(Br)C(=C(Br)Br)C1(Br)Br | 79.2% | 82.5% | 96.6% | 93.9% | 94.5% | 82.8% | 92.6% | 81.2% | 77.9% | 102% |
| CCOc1cccc(-c2nc(N)nc(Nc3ccccc3SSc3ccccc3Nc3nc(N)nc(-c4cccc(OCC)c4)n3)n2)c1 | 18.5% | 110% | 90.5% | 55.1% | 8.24% (active) | 29.5% | 88% | 66.2% | 4.82% (active) | 93.6% |
| O=C(/C=C/c1ccc[nH]1)c1ccc(-n2ccc(C(F)(F)F)n2)c(F)c1 | 85% | 92.5% | 75.6% | 101% | 88.7% | 48.1% | 97.6% | 84.9% | 97.7% | 100% |
| N#C/C(=C\c1ccc([N+](=O)[O-])s1)c1nc2cc(Cl)ccc2s1 | -45.9% (active) | 33.7% | 49.7% | 12.8% | 1.57% (active) | -0.522% (active) | -94.4% (active) | 19.5% | -29.2% (active) | 21.1% |
| N=C1C(c2nc3ccccc3s2)=C(O)CN1c1cc(Cl)cc(Cl)c1 | 38.6% | 82.6% | 128% | 95.2% | 64.7% | 26.1% | 88.9% | 78.1% | 67% | 120% |
| COc1cc(-c2cc(-c3ccc(N(C)C)cc3)nc(N3CCOCC3)c2C#N)cc(OC)c1OC | 44.1% | 12.1% | 25.3% | 45% | 24.2% | 44.4% | 3.48% (active) | -39% (active) | -58.6% (active) | 65.4% |
| COc1ccc(CC(C)=C(c2ccc(OCCN3CCCCCC3)cc2)c2ccc(OCCN3CCCCCC3)cc2)cc1 | -95.9% (active) | -85% (active) | -92.9% (active) | -95% (active) | -91.4% (active) | -87.2% (active) | -97.9% (active) | -97.1% (active) | -100% (active) | -99.1% (active) |
| O=S(=O)(NCCNc1nccc(-c2c(-c3cccc(F)c3)nc3sccn23)n1)c1ccc(Cl)cc1 | 31.8% | 36% | 78.9% | 66.5% | 55.2% | 56.9% | 36.5% | 44.3% | 43.7% | 74.7% |
| O=S(=O)(NCCCNc1nccc(-c2c(-c3cccc(F)c3)nc3sccn23)n1)c1cccc2ccccc12 | 18% | 1.97% (active) | 86.5% | 69% | 59.1% | 41.2% | 31.8% | 24.3% | 20.9% | 77.5% |
| COCc1cnccc1NC1CCCCCC1 | 107% | 90.7% | 98.1% | 104% | 103% | 98.1% | 101% | 98.7% | 100% | 110% |
| COc1cc(C2=C(c3cn(C)c4ccccc34)COC2=O)cc(OC)c1OC | 5.39% (active) | 7.04% (active) | -31.3% (active) | 15.5% | 13.8% | 13.3% | 0.365% (active) | 12.6% | 2.86% (active) | 21.3% |
| COc1ccc(/C=C2\Oc3cc(OCCCN4CCCCC4)ccc3C2=O)cc1OC | 76.4% | 59.3% | 78.9% | 93.7% | 94.2% | 79.6% | 94.5% | 99.1% | 81.7% | 105% |
| COc1cc2c(cc1OC)C(=O)/C(=C/c1cc(C)c(O)c(C)c1)S2 | 18.7% | 83.2% | 24% | 38.7% | 27.2% | 38.4% | 21.3% | 43.3% | 44.2% | 65% |
| Cc1nc(N)nc(N[C@@H](C)c2nc3cccc(NCc4ccc(C(=O)NO)cc4)c3c(=O)n2-c2ccccc2)n1 | 110% | 77.3% | 69.6% | 71.3% | 52.7% | 88% | 77.3% | 59.1% | 72.8% | 70% |
| COc1cc2oc(-c3cccc(C(=O)Nc4ccc5c(c4)OCO5)c3)cc(=O)c2c(O)c1OC | 93.6% | 76.3% | 84.6% | 72.1% | 55.8% | 72.3% | 84% | 81.4% | 88.2% | 89.8% |
| O=C(Cc1ccccc1)NNc1nc(Cl)nc(N2CCN(C(c3ccccc3)c3ccccc3)CC2)n1 | 44.7% | 72.6% | 96% | 94% | 99.9% | 81.5% | 99.8% | 91.9% | 61.9% | 101% |
| CCOC(=O)c1cc(C(=O)c2cc(OC)cc(OC)c2)n2ccc3ccccc3c12 | 100% | 101% | -7.31% (active) | 55.2% | 81.8% | 99.4% | 100% | 91.1% | 88.9% | 107% |
| Cc1cc2cc3ccc(N(C)C)cc3nc2cc1N | 19.4% | -37.3% (active) | -11.5% (active) | -4.5% (active) | -2.3% (active) | 12.7% | -0.276% (active) | -27.5% (active) | -53.7% (active) | -68.5% (active) |
| COc1ccc(/C=C2\COc3ccc(-c4ccccc4)cc3C2=O)c(OC)c1 | 84.3% | 76.7% | 65.5% | 103% | 84.6% | 78.2% | 81.2% | 74.1% | 79% | 108% |
| CCCOC(=O)N[C@H]1CCc2cc(OC)c(OC)c(OC)c2-c2ccc(SC)c(=O)cc21 | 14.8% | 14.2% | 34.3% | 36.2% | 19.6% | 29.5% | -14.6% (active) | 41.5% | 18.6% | 58.7% |
| CN1CCN(C(=O)[C@]23CCC(C)(C)C[C@H]2C2=CC[C@@H]4[C@@]5(C)C/C(=C/c6cccnc6)C(=O)C(C)(C)[C@@H]5CC[C@@]4(C)[C@]2(C)CC3)CC1 | 41.4% | 33.1% | 82.1% | 65.4% | 44.7% | 19.1% | 49.8% | 52.8% | 68.5% | 77.9% |
| CCOC(=O)C1=C(C)NC(SCc2cc(=O)oc3ccc(F)cc23)=N[C@@H]1c1cccc2ccccc12 | 93% | 98.5% | 98.8% | 101% | 102% | 87.8% | 99.9% | 86% | 99.9% | 109% |
| Cc1cccc(NC(=O)Nc2ccc(-c3ccc4c(c3)NC(=O)/C4=C\c3ccc[nH]3)cc2)c1 | 66.9% | 99.4% | 81.7% | 90.2% | 74.7% | 94% | 100% | 98.1% | 78.7% | 95.9% |
